# Measured values as given in the supplement of paper PMC8253809.
# “And” between values parts separate entries of the source, which are not always exact repeats. Equal entries are not always repeated.
# System: DIPGX9 (diffuse intrinsic pontine glioma line)
# Assay: growth inhibition (% activity, log2 RLU normalised to DMSO / staurosporine); higher = more growth inhibition
# Details: 33 µM
# How it was run: (§1)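 The growth-inhibition value is the median over replicates. pHGG cell lines and H9-derived neural stem cells on Geltrex-coated 384-well plates received approved drugs by pin tool at a single final concentration of about 33 μM, in triplicate, for 7 days at 37 °C, 5% CO2. CellTiter-Glo luminescence was log2-transformed and normalised per plate to % activity between solvent and positive control wells.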
row,Compound,growth inhibition
1,N=C(N)c1ccc(OCCCCCOc2ccc(C(=N)N)cc2)cc1,13.9%
2,Cc1c(-c2ccccc2)oc2c(C(=O)OCCN3CCCCC3)cccc2c1=O,-0.867%
3,O=P(O)(O)C(Cl)(Cl)P(=O)(O)O,1.96%
4,CCOC(=O)c1c(CSc2ccccc2)n(C)c2cc(Br)c(O)c(CN(C)C)c12,0.402%
5,O=C(O)c1cc(=O)c2ccccc2o1,1.55%
6,O=C(Nc1cccc2c(=O)cc(-c3nnn[nH]3)oc12)c1ccc(OCCCCc2ccccc2)cc1,0.614%
7,CC(C(=O)O)c1cccc(Oc2ccccc2)c1 (stereo not drawn),0.241% and -0.0623%
8,CC(C[N+](C)(C)C)OC(N)=O (stereo not drawn),0.0426%
9,CC1(C)O[C@@H]2C[C@H]3[C@@H]4C[C@H](F)C5=CC(=O)C=C[C@]5(C)[C@@]4(F)[C@@H](O)C[C@]3(C)[C@]2(C(=O)CO)O1,7.24%
10,CC(=O)OCC(=O)[C@@]1(O)CC[C@H]2[C@@H]3CCC4=CC(=O)CC[C@]4(C)[C@H]3C(=O)C[C@@]21C,-3.1%
11,C[C@@]12C[C@@]3(O)O[C@@H](O1)[C@]1(COC(=O)c4ccccc4)[C@H]3C[C@@]12O[C@@H]1O[C@H](CO)[C@@H](O)[C@H](O)[C@H]1O,1.21%
12,Cc1ccc(-n2[nH]c(C)c(N=Nc3cccc(-c4cccc(C(=O)O)c4)c3O)c2=O)cc1C,-1.59%
13,CCOC(=O)c1ccc(C#Cc2ccc3c(c2)C(C)(C)CCS3)nc1,9.38%
14,CN1C(C(=O)Nc2ccccn2)=C(O)c2sc(Cl)cc2S1(=O)=O,0.761%
15,CC[C@H]1OC(=O)[C@H](C)[C@@H](O[C@H]2C[C@@](C)(OC)[C@@H](O)[C@H](C)O2)[C@H](C)[C@@H](O[C@@H]2O[C@H](C)C[C@H](N(C)C)[C@H]2O)[C@](C)(O)C[C@@H](C)C(=O)[C@H](C)[C@@H](O)[C@]1(C)O,0.939%
16,Clc1ccccc1CN1CCc2sccc2C1,2.4%
17,CC(C)OC(=O)C(C)(C)Oc1ccc(C(=O)c2ccc(Cl)cc2)cc1,2.82%
18,Clc1ccc(C(c2ccccc2Cl)C(Cl)Cl)cc1 (stereo not drawn),-0.6%
19,C=CCNC(N)=S,-0.168%
20,Clc1cccc(Cl)c1NC1=NCCN1,0.614%

row,Compound,growth inhibition
1,CC(C)(C)CC(C)(C)c1ccc(OCCOCC[N+](C)(C)Cc2ccccc2)cc1,43.5%
2,CN(C)CCCN1c2ccccc2CCc2ccc(Cl)cc21,2.88%
3,O=C(NCCN1CCOCC1)c1ccc(Cl)cc1,-0.472%
4,Cc1onc(-c2c(Cl)cccc2Cl)c1C(=O)N[C@@H]1C(=O)N2[C@@H]1SC(C)(C)[C@@H]2C(=O)O,0.739%
5,C[C@](N)(Cc1ccc(O)c(O)c1)C(=O)O,-0.748%
6,CN(C)CCCC1(c2ccc(F)cc2)OCc2cc(C#N)ccc21 (stereo not drawn),1.7%
7,CNCCC(Oc1ccc(C(F)(F)F)cc1)c1ccccc1 (stereo not drawn),0.851%
8,O=C([O-])C(O)[C@H](O)[C@@H](O)[C@H](O)[C@H](O)CO.O=C([O-])C(O)[C@H](O)[C@@H](O)[C@H](O)[C@H](O)CO.[Ca+2] (stereo partly drawn),1.24%
9,Cc1c(C(=O)NN2CCCCC2)nn(-c2ccc(Cl)cc2Cl)c1-c1ccc(Cl)cc1,-0.743%
10,CC(=O)N1CCN(c2ccc(OCC3COC(Cn4ccnc4)(c4ccc(Cl)cc4Cl)O3)cc2)CC1 (stereo not drawn),4.81%
11,CC(C)(Oc1ccc(CCNC(=O)c2ccc(Cl)cc2)cc1)C(=O)O,0.682%
12,O=C1[C@@H]2[C@H]3CC[C@H](C3)[C@@H]2C(=O)N1C[C@@H]1CCCC[C@H]1CN1CCN(c2nsc3ccccc23)CC1,-1.28%
13,CC(C)(Oc1ccc(Cl)cc1)C(=O)O,-1.38%
14,Cc1cc(C)nc(NS(=O)(=O)c2ccc(N)cc2)n1,-1.22%
15,Cc1cnc(NC(=O)C2=C(O)c3ccccc3S(=O)(=O)N2C)s1,-0.195%
16,CNC(=O)c1ccc(N2C(=S)N(c3ccc(C#N)c(C(F)(F)F)c3)C(=O)C2(C)C)cc1F,1.43%
17,COc1cc2c(cc1Cc1cccc(Cl)c1F)c(=O)c(C(=O)O)cn2[C@H](CO)C(C)C,3.93%
18,C=C1CC[C@H](O)C/C1=C/C=C1\CCC[C@]2(C)[C@@H]([C@H](C)/C=C/[C@H](C)C(C)C)CC[C@@H]12,3.65%
19,CC(C)(C)c1ccc(C(O)CCCN2CCC(C(O)(c3ccccc3)c3ccccc3)CC2)cc1 (stereo not drawn),0.591%

# System: HGGX39 (paediatric high-grade glioma line)
# Assay: as above
# Details: 33 µM
# How it was run: as §1
row,Compound,growth inhibition
1,N=C(N)c1ccc(OCCCCCOc2ccc(C(=N)N)cc2)cc1,42.9%
2,Cc1c(-c2ccccc2)oc2c(C(=O)OCCN3CCCCC3)cccc2c1=O,0.0272%
3,O=P(O)(O)C(Cl)(Cl)P(=O)(O)O,2.08%
4,CCOC(=O)c1c(CSc2ccccc2)n(C)c2cc(Br)c(O)c(CN(C)C)c12,0.0757%
5,O=C(O)c1cc(=O)c2ccccc2o1,0.445%
6,O=C(Nc1cccc2c(=O)cc(-c3nnn[nH]3)oc12)c1ccc(OCCCCc2ccccc2)cc1,2.23%
7,CC(C(=O)O)c1cccc(Oc2ccccc2)c1 (stereo not drawn),1.32% and -0.621%
8,CC(C[N+](C)(C)C)OC(N)=O (stereo not drawn),-1.35%
9,CC1(C)O[C@@H]2C[C@H]3[C@@H]4C[C@H](F)C5=CC(=O)C=C[C@]5(C)[C@@]4(F)[C@@H](O)C[C@]3(C)[C@]2(C(=O)CO)O1,5.97%
10,CC(=O)OCC(=O)[C@@]1(O)CC[C@H]2[C@@H]3CCC4=CC(=O)CC[C@]4(C)[C@H]3C(=O)C[C@@]21C,-6.61%
11,C[C@@]12C[C@@]3(O)O[C@@H](O1)[C@]1(COC(=O)c4ccccc4)[C@H]3C[C@@]12O[C@@H]1O[C@H](CO)[C@@H](O)[C@H](O)[C@H]1O,-0.682%
12,Cc1ccc(-n2[nH]c(C)c(N=Nc3cccc(-c4cccc(C(=O)O)c4)c3O)c2=O)cc1C,-1.34%
13,CCOC(=O)c1ccc(C#Cc2ccc3c(c2)C(C)(C)CCS3)nc1,8.54%
14,CN1C(C(=O)Nc2ccccn2)=C(O)c2sc(Cl)cc2S1(=O)=O,-1.26%
15,CC[C@H]1OC(=O)[C@H](C)[C@@H](O[C@H]2C[C@@](C)(OC)[C@@H](O)[C@H](C)O2)[C@H](C)[C@@H](O[C@@H]2O[C@H](C)C[C@H](N(C)C)[C@H]2O)[C@](C)(O)C[C@@H](C)C(=O)[C@H](C)[C@@H](O)[C@]1(C)O,1.08%
16,Clc1ccccc1CN1CCc2sccc2C1,4.15%
17,CC(C)OC(=O)C(C)(C)Oc1ccc(C(=O)c2ccc(Cl)cc2)cc1,2.79%
18,Clc1ccc(C(c2ccccc2Cl)C(Cl)Cl)cc1 (stereo not drawn),-0.428%
19,C=CCNC(N)=S,1.56%
20,Clc1cccc(Cl)c1NC1=NCCN1,1.32%

row,Compound,growth inhibition
1,CC(C)(C)CC(C)(C)c1ccc(OCCOCC[N+](C)(C)Cc2ccccc2)cc1,64.3%
2,CN(C)CCCN1c2ccccc2CCc2ccc(Cl)cc21,7.81%
3,O=C(NCCN1CCOCC1)c1ccc(Cl)cc1,-0.0669%
4,Cc1onc(-c2c(Cl)cccc2Cl)c1C(=O)N[C@@H]1C(=O)N2[C@@H]1SC(C)(C)[C@@H]2C(=O)O,2.25%
5,C[C@](N)(Cc1ccc(O)c(O)c1)C(=O)O,-1.35%
6,CN(C)CCCC1(c2ccc(F)cc2)OCc2cc(C#N)ccc21 (stereo not drawn),2.63%
7,CNCCC(Oc1ccc(C(F)(F)F)cc1)c1ccccc1 (stereo not drawn),2.21%
8,O=C([O-])C(O)[C@H](O)[C@@H](O)[C@H](O)[C@H](O)CO.O=C([O-])C(O)[C@H](O)[C@@H](O)[C@H](O)[C@H](O)CO.[Ca+2] (stereo partly drawn),2.2%
9,Cc1c(C(=O)NN2CCCCC2)nn(-c2ccc(Cl)cc2Cl)c1-c1ccc(Cl)cc1,-1.14%
10,CC(=O)N1CCN(c2ccc(OCC3COC(Cn4ccnc4)(c4ccc(Cl)cc4Cl)O3)cc2)CC1 (stereo not drawn),13.3%
11,CC(C)(Oc1ccc(CCNC(=O)c2ccc(Cl)cc2)cc1)C(=O)O,1.23%
12,O=C1[C@@H]2[C@H]3CC[C@H](C3)[C@@H]2C(=O)N1C[C@@H]1CCCC[C@H]1CN1CCN(c2nsc3ccccc23)CC1,2.33%
13,CC(C)(Oc1ccc(Cl)cc1)C(=O)O,0.448%
14,Cc1cc(C)nc(NS(=O)(=O)c2ccc(N)cc2)n1,-1.68%
15,Cc1cnc(NC(=O)C2=C(O)c3ccccc3S(=O)(=O)N2C)s1,-0.277%
16,CNC(=O)c1ccc(N2C(=S)N(c3ccc(C#N)c(C(F)(F)F)c3)C(=O)C2(C)C)cc1F,6.4%
17,COc1cc2c(cc1Cc1cccc(Cl)c1F)c(=O)c(C(=O)O)cn2[C@H](CO)C(C)C,4.45%
18,C=C1CC[C@H](O)C/C1=C/C=C1\CCC[C@]2(C)[C@@H]([C@H](C)/C=C/[C@H](C)C(C)C)CC[C@@H]12,7.46%
19,CC(C)(C)c1ccc(C(O)CCCN2CCC(C(O)(c3ccccc3)c3ccccc3)CC2)cc1 (stereo not drawn),2.84%
